This is an account of results in PubChem BioAssay (Tox21).

Results filed as inconclusive are left out. A number with no mark means an inactive call. Calls come from the whole dose curve.
% is set by controls: 0 for no effect and ±100 for the full control effect.

This test is described as follows: qHTS assay to identify small molecule agonists of the progesterone receptor (PR) signaling pathway - cell viability counter screen (AID 1346799). Note: nearly all actives have a fitted effect of over 45% in size. Particulars: PR-UAS-bla HEK293T viability, CellTiter-Glo luminescence, 16 h; series mostly up to 92.4 µM; activity change, negative = cytotoxicity: at the top concentration. The text has this: National Center for Advancing Translational Sciences [NCATS]
NIH Chemical Genomics Center [NCGC]
U.S. Environmental Protection Agency [EPA]
National Institutes of Environmental Health Sciences [NIEHS]
National Toxicology Program [NTP]
U.S. Food and Drug Administration [FDA]
Progesterone receptor (PR), a nuclear hormone receptor, plays an important role in development, metabolic homeostasis and reproduction. It is activated by the steroid hormone progesterone. Endocrine disrupting chemicals (EDCs) and their interactions with steroid hormone receptors like PR causes disruption of normal endocrine function. To identify the compounds that stimulate PR signaling, a PR-UAS-bla GripTite cell line i.e. PR-UAS-bla HEK293T (Invitrogen, Carlsbad, CA, USA) containing a beta-lactamase reporter gene under the control of an UAS response element was used to screen Tox21 10K compound library. The cytotoxicity of the Tox21 compound library against the PR-bla cell line was tested in parallel by measuring the cell viability using CellTiter-Glo assay in the same wells.
Tox21 Assay Protocol Summary:
PR-UAS-bla HEK293T cells were dispensed at 3,000 cells/5 uL of assay medium containing 2% charcoal stripped FBS per well into black wall/clear-bottom 1536-well plates using a Multidrop Combi (ThermoFisher Scientific, Waltham, MA) dispenser. After the assay plates were incubated at a 37C and 5% CO2 for 6 hr, 23 nL of compounds dissolved in DMSO, positive controls or DMSO only was transferred to the assay plate by a Pintool station (Kalypsys, San Diego, CA). The plates were incubated at 37C and 5% CO2 for 16 hr. Then 1 uL of LiveBLAzer B/G FRET substrate was added using a Flying Reagent Dispenser (FRD, Aurora Discovery, San Diego, CA), the plates were incubated at room temperature for 2 hours, and fluorescence intensity was measured by an Envision plate reader (PerkinElmer, Shelton, CT). For cell viability readout that measures cytotoxicity, 4 uL/well of CellTiter-Glo reagent was added into the assay plates using a FRD. After 30 min incubation at room temperature, the luminescence intensity in the plates was measured using a ViewLux (PerkinElmer) plate reader.
As for `FC(F)(F)c1ccc(Cl)cc1Cl`, the “activity change, negative = cytotoxicity” value was -2.1%.

With `O=C(O)c1c(Cl)ccc(Cl)c1Cl`, the “activity change, negative = cytotoxicity” value is -5.69%.

Turning to `O=C(Oc1ccccc1C(=O)O)c1ccccc1O`, the “activity change, negative = cytotoxicity” value was -6.81% [at 42.5 µM].

Regarding `Cc1cccc(Nc2ccncc2S(=O)(=O)NC(=O)NC(C)C)c1`, the “activity change, negative = cytotoxicity” value is 5.2% [at 42.5 µM].

`O=C(O)CCNC(=O)c1ccccc1`: the “activity change, negative = cytotoxicity” value is 5.51% [at 42.5 µM].

As to `O=C1NC2NC(=O)NC2N1` (stereo not given), the “activity change, negative = cytotoxicity” value was -20.7%.

Regarding `NS(=O)(=O)c1ccc(Cl)c(S(N)(=O)=O)c1`, the “activity change, negative = cytotoxicity” value is -7.98% [at 42.5 µM].

For the molecule `CCCCOC(=O)C(=O)OCCCC`, the “activity change, negative = cytotoxicity” value is 9.88%.

Consider `COc1ccc(OC)c(NC(=O)CC(C)=O)c1`, for which the “activity change, negative = cytotoxicity” value was -0.383%.

Take `O=CN1CCOCC1`: the “activity change, negative = cytotoxicity” value is 13.4%.

`CCCCC(CC)COC(=O)c1ccccc1` (stereo not given): the “activity change, negative = cytotoxicity” value is 20.6%.

Consider `Nc1c(NC/C=C\COc2cc(CN3CCCCC3)ccn2)c(=O)c1=O`, for which the activity change, negative = cytotoxicity is -2.25% [at 19 µM].

On to `COc1ccc(NS(=O)(=O)c2ccc(N)cc2)nn1`, for which the “activity change, negative = cytotoxicity” value was 3.12% [at 42.5 µM].

Consider `CCCCC(C)C(=O)O` (stereo not given), for which the “activity change, negative = cytotoxicity” value is -11.5%.

As for `C[N+](C)(C)CC(O)CCl` (stereo not given), the “activity change, negative = cytotoxicity” value is 6.65%.

As for `CC(C)COC(=O)CC(C(=O)OCC(C)C)S(=O)(=O)O` (stereo not given), the “activity change, negative = cytotoxicity” value was 10.7%.

With `c1ccccc1`, the “activity change, negative = cytotoxicity” value was -1.59%.

Turning to `O=C(O)c1ccccc1C(=O)OCc1ccccc1`, the “activity change, negative = cytotoxicity” value was 0.202%.

In the case of `Cc1cccc(NC(=S)N(C)C)c1`, the “activity change, negative = cytotoxicity” value was -32.9%.

With `CCCCOC(=O)C(C)OC(=O)CCC` (stereo not given), the “activity change, negative = cytotoxicity” value is 8.49%.

`CN(C)CCCNCCC#N`: the “activity change, negative = cytotoxicity” value is -13.6%.

Regarding `Cc1c(C(C)C)c(=O)n(-c2ccccc2)n1C`, the “activity change, negative = cytotoxicity” value is 5.6% [at 42.5 µM].

Regarding `Cc1ccc(C(=O)C(=O)O)cc1C`, the “activity change, negative = cytotoxicity” value was -0.799% [at 42.5 µM].

In the case of `CNC(=O)C(c1ccccc1)c1ccccc1`, the “activity change, negative = cytotoxicity” value is 12.6%.

In the case of `Nc1cc(Cl)cc(S(=O)(=O)O)c1O`, the “activity change, negative = cytotoxicity” value is 4.25%.

Turning to `CCCCCCCCCCCCCCCCCCN(C)C`, the “activity change, negative = cytotoxicity” value was 0.319% [at 42.5 µM].

On to `NC(=O)NC(=O)Cc1ccccc1`, for which the “activity change, negative = cytotoxicity” value was 5.23% [at 42.5 µM].

Turning to `CC(C)CCC(=O)CCC(C)C`, the “activity change, negative = cytotoxicity” value is 6.54%.

With `CCN(CCC#N)c1ccccc1`, the “activity change, negative = cytotoxicity” value was -4.11%.

`C=CCOCC(CO)(COCC=C)COCC=C`: the “activity change, negative = cytotoxicity” value is -5.41% [at 42.5 µM].

With `F[Si-2](F)(F)(F)(F)F`, the “activity change, negative = cytotoxicity” value was 2.81%.

As for `CC(C)c1ccccc1O`, the “activity change, negative = cytotoxicity” value is 8.14%.

As to `COC(OC)C(C)c1ccccc1` (stereo not given), the “activity change, negative = cytotoxicity” value is -3.44%.

Take `O=C1CC[C@H](C(=O)N2CCCCC2)N1`: the “activity change, negative = cytotoxicity” value is 2.97% [at 42.5 µM].

As to `C1CCN2C[C@@H]3C[C@@H](CN4CCCC[C@@H]34)[C@H]2C1`, the “activity change, negative = cytotoxicity” value is -20.4% [at 42.5 µM].

For the molecule `CNC(=O)NC`, the “activity change, negative = cytotoxicity” value was 8.47%.

For `CC(=O)c1ccc2c(c1)CCCC2`, the “activity change, negative = cytotoxicity” value is 12.3%.

Consider `C=CCOC(=O)c1ccc(C(=O)OCC=C)c(C(=O)OCC=C)c1`, for which the “activity change, negative = cytotoxicity” value was -1.6%.

As to `CCNC(=O)NCCCOc1cccc(CN2CCCCC2)c1`, the “activity change, negative = cytotoxicity” value is -16% [at 42.5 µM].

Regarding `Cc1ccccc1C(=O)N1CC/C(=N\OS(=O)(=O)O)c2ccc(Cl)cc21`, the “activity change, negative = cytotoxicity” value is -1.07% [at 42.5 µM].
